Screening results from PubChem BioAssay.
Hits are enriched below; roughly 0.74% of the tested compounds scored in any of these assays.
BH1578 lux ind – inducers of Vibrio cholerae quorum light production without autoinducers; V. cholerae BH1578 lux reporter, luminescence, 6 h; activation, % at 18.7 µM; 350,000 tested, 0.16% active; in the data active = activation mostly above about 9.7%, no sharp cut-off
Rv3671c protease – Rv3671c (M. tuberculosis) protease inhibition | inhibition, % at 5.96 µM | P9WHR9 | AID 2606 | 320,000 tested, 0.048% active; in the data active = inhibition above about 38%;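 also: extracellular domain of Rv3671c used as enzyme; 0% = enzyme with DMSO and 100% = no enzyme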
Target sequence (P9WHR9 whole entry, looked up, the tested form may be a part): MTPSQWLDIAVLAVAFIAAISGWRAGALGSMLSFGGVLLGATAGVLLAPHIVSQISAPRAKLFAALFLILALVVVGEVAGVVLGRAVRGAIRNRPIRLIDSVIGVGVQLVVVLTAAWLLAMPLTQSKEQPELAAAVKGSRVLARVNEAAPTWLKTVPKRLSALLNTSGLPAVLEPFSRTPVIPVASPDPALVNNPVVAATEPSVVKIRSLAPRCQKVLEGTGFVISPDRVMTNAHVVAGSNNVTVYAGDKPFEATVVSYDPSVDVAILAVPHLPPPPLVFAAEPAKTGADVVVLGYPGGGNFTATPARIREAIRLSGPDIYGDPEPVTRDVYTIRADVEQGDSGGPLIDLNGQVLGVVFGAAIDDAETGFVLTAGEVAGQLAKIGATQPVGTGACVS
Mtb betalactam – beta-lactam sensitization of Mtb H37Rv | inhibition, % at 25 µM | AID 434955 | 330,000 tested, 0.27% active | M. tuberculosis H37Rv growth with meropenem, percent inhibition; call rule not given here;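 also: growth measured after seven days incubation then overnight dye step; 0% = bacteria only wells and 100% = bacteria with antibiotic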
FadD28 FP inh – M. tuberculosis FadD28 bisubstrate binding inhibition. inhibition, % at 12.5 µM. AID 588549. FadD28 bisubstrate probe binding, fluorescence polarization. 360,000 tested, 0.22% active; in the data active = inhibition above about 8.5%, passing the limit was not always enough
Mtb UGM inh – blocks M. tuberculosis UGM enzyme; inhibition, % at 10 µM; 320,000 tested, 0.06% active; purified UGM, fluorescence polarization probe displacement; in the data active = inhibition above about 10%, passing the limit was not always enough
MazEF act – increases E. coli MazEF RNase cleavage of RNA; 350,000 tested, 0.32% active; FAM/BHQ RNA-DNA oligo cleavage fluorescence, 5 h; P0AE70; AID 504720; activation, % at 20 µM; in the data active = activation above about 50%
* hit, by the source's call; i = inactive; . = not tested or not shown; ! = not active in a repeat.

SMILES	BH1578 lux ind	Rv3671c protease	Mtb betalactam	FadD28 FP inh	Mtb UGM inh	MazEF act
COc1ccc(NC(=O)CSc2ccc(NC(C)=O)cc2)cc1S(=O)(=O)N1CCOCC1	i	0	-4	1	0	5
CCOC(=O)c1[nH]c(=O)[nH]c1CNc1ccccc1C#N	i	1	-2	-3	0	8
COc1cc(/C=C2/C(=O)NN(c3ccc(Cl)cc3)C2=O)ccc1OC(=O)c1ccco1	i	1	100	9.3*	2	-2
O=C(O)CN1C(=O)/C(=C\c2ccc(OC(=O)c3ccco3)cc2)SC1=S	i	-1	3	2	-1	7
O=C(CCCN1C(=O)/C(=C\c2ccccc2)SC1=S)N1CCOCC1	i	2	8	0	0	6
CCOc1ccc(/C=C/C(=O)Nc2ccc(OC)cc2[N+](=O)[O-])cc1	0	-1	-4	1	1	237*
Cn1nnnc1SCc1csc(C2C(C#N)=C(N)OC3=C2C(=O)CCC3)c1 (stereo not given)	-1	-9	-12	-3	0	0
C/C(=N/NC(=O)c1cc2ccccc2cc1O)C1C(=O)c2ccccc2C1=O	0	23	1	37*	1	4
CN(Cc1ccc(F)cc1)S(=O)(=O)c1ccc2[nH]c(=O)[nH]c2c1	1	.	.	-1	.	-3
C#CCOCCOCCOCCNc1nc(N2CCN(C(=O)CCCCCCCCCCNC(=O)Cn3cc(C[C@@H](C)O)nn3)CC2)nc(N2CCN(C(=O)CCCCCCCCCCNC(=O)[C@@H](CCC(=O)O)n3cc(CCCCCN)nn3)CC2)n1	-4	-4	-4	-4	-1	63*
N#CC1=C(N)Oc2ccc3ccc(O)cc3c2C1c1ccsc1 (stereo not given)	i	.	.	15*	.	-36
COc1cc(/C=N/NC(N)=S)ccc1OC(=O)c1ccc(C)cc1	i	-13	.	-18	1	5
CCC(C)NCCOc1ccccc1C (stereo not given)	24*	-3	0	-1	-1	-1
O=c1[nH]c(=O)n(-c2ccc(F)cc2)c(O)c1C=Nc1ccccc1N1CCCC1	1	1	2	-1	.	206*
COc1ccccc1-c1cc(C(F)(F)F)nc(S(=O)(=O)CCCC(=O)N2CCOCC2)n1	-1	-9	94	-3	5	5
Cc1ccc(NS(=O)(=O)c2ccc(NC(=O)c3cccs3)cc2)c(C)c1	0	-82	2	-13	-1	53*
Cc1ccc(S(=O)(=O)N2C[C@H]3C(=O)C[C@@H](c4cccc(Cl)c4)N(S(=O)(=O)c4ccc(C)cc4)[C@H]3C[C@H]2c2cccc(Cl)c2)cc1	0	.	.	-2	.	-5
Oc1ccc(Nc2nc(-c3ccc(O)cc3)cs2)cc1	0	12	3	0	3	78*
O=C(c1cccs1)c1no[n+]([O-])c1C(=O)c1cccs1	i	1	6	-1	11*	-6
CCOC(=O)C1=C[C@@H](c2ccccc2)N(S(=O)(=O)c2ccc(C)cc2)[C@H]1c1cccc(Cl)c1	.	.	.	0	.	.
O=C1NC(=S)SC1=Cc1ccccc1Br	-4	.	.	-11	.	0
CC1CCCCC1NC(=O)c1cc(S(=O)(=O)N2CCCCC2)ccc1N1CCOCC1 (stereo not given)	3	2	-10	.	0	8
Cc1ccc(C)c(Nc2nc3c(S(=O)(=O)c4ccccc4)nnn3c3ccccc23)c1	0	1	6	-1	-1	135*
Nc1c(C(=O)NC2CC2)sc2nc3c(c(-c4ccco4)c12)CC/C3=C/c1ccco1	0	11	0	18*	-2	-16
CCOC(=O)N1CCN(C(=O)COC(=O)CNC(=O)c2ccc(OCC)c(OCC)c2)CC1	i	.	.	-3	.	4
O=C1CC(=Nc2ccc([N+](=O)[O-])cc2)NN1c1c(Cl)cc(Cl)cc1Cl	-5	.	.	15*	.	-10
CSCCC(NC(=O)COc1ccccc1)C(=O)NCC(C)(C)N1CCOCC1 (stereo not given)	0	.	.	-2	.	-4
COc1cccc(OC)c1C(=O)NC(=S)Nc1cccc(NC(=O)c2ccco2)c1	0	-6	-2	-1	-3	75*
NC(=O)c1sc2nc(-c3ccco3)ccc2c1N	32*	6	-1	-1	0	-3
O=c1[nH]c(C2CCN(S(=O)(=O)/C=C/c3ccccc3)CC2)nc2c1nnn2Cc1ccccc1	-1	-7	86	.	1	-1
